Screening data: PubChem BioAssay, The Scripps Research Institute Molecular Screening Center
An excerpt weighted towards active compounds, which were near 2.3% of everything screened.
M1 ag: human M1 muscarinic receptor agonists, primary screen, Fluo-8 calcium fluorescence, CHO-K1 cells, HTS. activation, % at 3 µM. Muscarinic acetylcholine receptor M1 (Homo sapiens), P11229. 0.33% of 360,000 active. CHO-K1 hM1, agonist mode; 0% DMSO, 100% acetylcholine EC100. AID 588814, 2011;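 active = activation above the run's mean compound activation plus 3 SD, cut at about 16% in these data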;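 note: peak over basal fluorescence ratio within a 140 s kinetic read after compound addition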
Target sequence (P11229 whole entry, looked up): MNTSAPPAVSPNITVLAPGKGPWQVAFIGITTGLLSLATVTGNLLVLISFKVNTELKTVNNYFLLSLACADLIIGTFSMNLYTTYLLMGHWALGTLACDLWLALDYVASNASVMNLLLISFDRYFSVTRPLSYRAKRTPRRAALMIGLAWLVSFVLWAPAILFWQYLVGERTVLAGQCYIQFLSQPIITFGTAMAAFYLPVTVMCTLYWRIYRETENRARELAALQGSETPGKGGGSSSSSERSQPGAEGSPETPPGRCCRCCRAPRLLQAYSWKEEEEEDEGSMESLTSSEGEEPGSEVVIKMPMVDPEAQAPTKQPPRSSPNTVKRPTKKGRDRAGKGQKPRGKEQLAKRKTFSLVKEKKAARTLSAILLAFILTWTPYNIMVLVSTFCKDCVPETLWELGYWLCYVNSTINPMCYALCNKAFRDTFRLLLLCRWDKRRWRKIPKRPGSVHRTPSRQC
CHRM1 PAM: human M1 muscarinic receptor positive allosteric modulators, primary screen, CHO-K1 cells, Fluo-8 calcium fluorescence, 1536-well. Muscarinic acetylcholine receptor M1 (Homo sapiens), P11229. CHO-K1 hM1, ACh EC20; 0% = ACh EC20, 100% = maximal ACh. activation, % at 3 µM. 0.088% of 360,000 active. AID 588819, 2011; in the data active = activation above about 19%, passing the limit was not always enough
CHRM1 antagonist: human M1 muscarinic receptor antagonists, primary screen, CHO-K1 cells, Fluo-8 calcium fluorescence, 1536-well. Muscarinic acetylcholine receptor M1 (Homo sapiens), P11229. CHO-K1 hM1, ACh EC80 antagonist. inhibition, % at 3 µM. 1.3% of 360,000 active;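 active = percent inhibition above its own plate's cutoff, namely the mean of that plate's compound wells plus 3 SD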;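 note: peak over basal fluorescence ratio during 140 s after agonist addition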
CHO-K1 Ca ag: counter-screen for M1 agonists: effect in parental CHO-K1 cells. Fluo-8 calcium fluorescence; scaled to maximal ATP response, vehicle zero. activation, % at 3 µM. 0.48% of 360,000 active. AID 602248, 2012; in the data active = activation above about 15%;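 note: untransfected CHO-K1 host cells lacking M1 receptor as counterscreen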
CHO-K1 Ca antag: nonselective inhibitor or artifact in parental CHO-K1 cells; inhibition, % at 3 µM; 0.6% of 360,000 active; ATP-induced calcium, Fluo-8 fluorescence;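 active = inhibition above a per-plate cutoff, the plate's mean sample inhibition plus 3 SD, cut at about 24% in these data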
CHO-K1 Ca PAM: nonselective calcium activators in parental CHO-K1 cells, primary screen, counter-screen for M1 PAM project, cell-based, Fluo-8 calcium fluorescence, full deck, 1536-well; ATP EC20; 0% at ATP EC20, 100% at ATP max; activation, % at 3 µM; 0.02% of 360,000 active;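 active = activation above the run cutoff, the mean activation of all test compounds plus 3 SD, cut at about 40% in these data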;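 note: peak over basal fluorescence ratio in a 140 s read after ATP addition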
A number is an active result; 0 = inactive.

SMILES	M1 ag	CHRM1 PAM	CHRM1 antagonist	CHO-K1 Ca ag	CHO-K1 Ca antag	CHO-K1 Ca PAM
CCNc1nc(OC)nc(Oc2ccc(=O)n(-c3ccccc3)n2)n1	0	0	0	0	24	0
CC(=O)c1c(C)[nH]c(C(=O)Nc2cccc(C(F)(F)F)c2)c1C	0	0	24.7	18.4	0	0
CCOC(=O)C1CCCN(C(=O)COc2ccc(C(=O)c3ccccc3)cc2)C1 (stereo not given)	0	0	0	0	0	0
CCOc1ccc(/C=N/Nc2ccc(C(F)(F)F)cc2[N+](=O)[O-])cc1O	0	0	0	17.7	0	0
C=CCNC(=O)C1CC1(c1cccc(C)c1)c1cccc(C)c1 (stereo not given)	0	0	0	0	0	0
CCOc1ccc(S(=O)(=O)Nc2ccc(C(=O)N3CC(C)OC(C)C3)cc2)cc1 (stereo not given)	33	0	0	17	0	0
CC(C)(C)OC(=O)N[C@H](C(=O)OC(C)(C)C)c1ccccc1	0	0	0	0	0	0
Cc1cc(C)c(C(=O)CSc2n[nH]c(-c3ccncc3)n2)c(C)c1	0	0	0	18.3	0	0
CC(=O)C1=C(O)C(=O)N(c2ccccn2)C1c1ccccc1[N+](=O)[O-] (stereo not given)	0	0	0	0	0	0
CCN(CCCNC(=O)C1CCN(S(=O)(=O)c2cccc3nonc23)CC1)Cc1ccccc1	0	0	46.8	0	0	0
Cc1ccc(S(=O)(=O)N2CCC(C(=O)OCC(=O)N(Cc3ccccc3)C(C)C)CC2)cc1C	0	0	0	0	0	0
Cc1ccccc1Cc1c(C)nc2nc(SCC(=O)NCCCN3CCCC3)nn2c1C	0	0	50.0	0	0	0
COc1ccc(S(=O)(=O)N(C)C[C@H]2OCCCC[C@H](C)Oc3ccc(NC(=O)Nc4ccc(F)cc4)cc3C(=O)N([C@H](C)CO)C[C@H]2C)cc1	0	0	0	0	0	0
O=C(C1CCN(c2nnc(N3CCCC3=O)s2)CC1)N1CCN(c2cccc(C(F)(F)F)c2)CC1	0	0	77.3	0	0	0
COc1ccc(-n2c(-c3cccc(OC)c3)nc(=S)c3c2CCCC3)cc1	0	0	60	0	0	0
O=C(O)c1cccc(Cn2cc(Br)cn2)c1	0	0	0	0	0	0
O=C(Cc1cccc2ccccc12)N/N=C/c1ccncc1	0	0	0	25.7	0	0
CC1CCCCC12NC(=O)N(CC(=O)c1ccc3c(c1)OCO3)C2=O (stereo not given)	0	0	0	0	32	0
COc1ccc(C(=O)Nc2ccc(Oc3ncnc4sc(-c5ccccc5)cc34)cc2)cc1OC	0	0	0	16.0	0	0
COCCCN1C(=O)C(CC(=O)NCc2cccc3ccccc23)CC(C(=O)N(C)C)=C1C (stereo not given)	0	0	0	0	0	0
C[N+]1(CC#CC(O)(c2ccccc2)c2ccccc2)CCCC1	0	0	100	0	0	0
Cc1ccccc1Nc1ccc([N+](=O)[O-])cn1	0	0	0	0	0	0
CCOC(=O)NNC(=O)C1CCC(C)CC1 (stereo not given)	0	0	0	19.3	0	0
CCCS(=O)(=O)NC(=O)C1(C)CCN(C(=O)c2cccnc2Oc2ccccc2)C1 (stereo not given)	0	0	0	0	0	0
CC(=O)c1c(C)[nH]c(C(=O)Nc2cccc(C#N)c2)c1C	0	0	0	0	0	0
SMILES	M1 ag	CHRM1 PAM	CHRM1 antagonist	CHO-K1 Ca ag	CHO-K1 Ca antag	CHO-K1 Ca PAM
CC(NC(C(=O)c1ccccc1)c1ccccc1)c1ccccc1 (stereo not given)	0	0	0	0	0	0
COc1cccc(OC)c1C(=O)Nn1c(-c2cccs2)nc2ccccc2c1=O	0	0	0	0	0	0
COc1ccc(C(O)c2nc(-c3ccc(N(C)C)cc3)cs2)cc1 (stereo not given)	0	0	0	23.6	0	0
O=c1oc2c3c4c(cc2c(C(F)(F)F)c1CCN1CCOCC1)CCCN4CCC3	25.1	0	0	25.7	0	0
CCC(=O)N1CCc2nc(-c3ccccc3)sc2C1	0	0	0	0	0	0
CC(C)[N+](C)(C)CC#CC(O)(c1ccccc1)c1ccccc1	0	0	99	0	0	0
CCN1C(=O)/C(=C/c2ccc(OCc3ccc(C(=O)O)cc3)c(Cl)c2)NC1=S	0	0	0	16	29	0
CCOC(=O)c1ccn(CSc2c(F)c(F)cc(F)c2F)n1	0	0	33	0	0	0
CC(C)(C)c1cc(=O)[nH]c(SCc2ccccc2Cl)n1	0	0	0	0	0	0
C[C@H]1CN([C@@H](C)CO)C(=O)c2cccc(NC(=O)c3cnccn3)c2O[C@@H]1CN(C)S(=O)(=O)c1ccc(F)cc1	0	0	0	0	0	0
O=C(CN1CCOCC1)Nc1cccc(C(=O)Nc2cccc(C(F)(F)F)c2)c1	0	0	0	0	0	0
C/C(=N/NC(=O)CNc1ccc(C)cc1)c1ccc(Br)s1	0	0	0	21	0	0
O=C(Nc1nc(-c2cc3ccccc3o2)cs1)c1ccc(S(=O)(=O)N2CCCC2)cc1	0	0	0	0	0	0
Cc1c(NC(=O)c2nn3c(C(F)(F)F)cc(-c4ccccc4)nc3c2Cl)c(=O)n(-c2ccccc2)n1C	0	0	0	0	0	0
O=C(O)CC(NS(=O)(=O)Cc1ccccc1)c1cccc([N+](=O)[O-])c1 (stereo not given)	0	0	0	0	0	0
CCCCCCCC[n+]1cccc(C(=O)N(CC)CC)c1	0	0	0	0	0	0
CC1CC(C)(C)OC(C[N+]2(C)CCCCC2)O1 (stereo not given)	0	0	35	0	0	0
O=C(Nc1ccc(S(=O)(=O)Nc2nccs2)cc1)c1ccccc1OC(F)F	0	0	0	0	0	0
O=S(=O)(c1ccccc1)N(CC1CO1)c1cc(Cl)ccc1Cl (stereo not given)	0	0	0	0	0	0
S=C(NCCc1ccccc1)Nc1ccc(Cl)cc1	0	0	0	0	0	0
CN1OC[C@@H]2CN(S(=O)(=O)c3cccc4ccccc34)[C@H](c3ccc(-c4ccccc4)cc3)C[C@@H]21	0	25	0	0	0	0
CCc1nc2ccc(C(=O)NCCOc3ccc(OC)cc3)cn2c1N(C)CCCc1ccccc1	0	0	35.3	0	0	0
COc1cc(/C=C(/C#N)C(=O)Nc2ccc(C)cc2)ccc1Oc1nc(Cl)ncc1F	0	0	0	0	0	0
CCCN(CCC)CCCNC(=O)C1CCC(CNS(=O)(=O)c2cccc3nsnc23)CC1 (stereo not given)	0	0	51	0	0	0
